This note sets out measurements from PubChem BioAssay.

A short description of experiment [1]: stimulators of insulin release from INS-1E, primary screen, cell-based, 5 mM glucose, NPC library (AID 1117329;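 active = compound raises insulin release from rat beta cells at 5 mM glucose, no numeric limit stated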). The settings on record: rat INS-1E insulin secretion, at 10 µM, stronger effect = higher value.
A short description of experiment [2]: growth inhibition of GSK3B-pretreated HCT116 cells – cell-based, CellTiter-Glo, 0.2 to 20 µM (AID 1117336;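 active = compounds lowering colon cancer cell viability after pretreatment blocking the GSK3B kinase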). The settings on record: HCT116 viability after GSK3B inhibitor, at 20 µM, stronger effect = higher value.
The nature of experiment [3]: inhibition of endothelial tube formation, primary screen, imaging, VEGF stimulated, CD31 staining, tube area, NPC library (AID 1117340;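 active = compound that reduces growth-factor-driven endothelial tube area in a mixed cell culture, no cutoff stated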). As to conditions: VEGF-stimulated ADSC/ECFC co-culture, at 10 µM, stronger effect = higher value.
The nature of experiment [4]: glucagon-like peptide 1 release enhancers, primary assay, NCI-H716 cell line, NPC library (AID 1117341;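 active = compound raises GLP1 secretion from the human gut endocrine cells, with no numeric limit stated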). As to conditions: NCI-H716 cells, at 10 µM, stronger effect = higher value.
The nature of experiment [5]: HCT116 colon cancer cell growth inhibition, primary screen, CellTiter-Glo luminescence, NPC library (AID 1117342;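 active = compounds that lower survival of HCT116 colon cancer cells in the luminescence readout, no numeric limit stated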). As to conditions: at 20 µM (top of the series). (In general: ATP-based viability assays read luminescence as a measure of living cells.)
Experiment [6] in a line: CellTiter-Glo luminescent readout of SW480 viability loss, NPC library primary (AID 1117343;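 active = compounds that lower viability of the colon cancer cells in the luminescence readout, with no numeric limit stated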). As to conditions: CellTiter-Glo luminescence; at 20 µM (top of the series).
Experiment [7] in a line: decreased DLD-1 cellular survival, CellTiter-Glo luminescent readout, NPC compound collection, primary HTS (AID 1117346;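 active = compounds that lower survival of DLD-1 colon cancer cells in the luminescence readout, no cutoff given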). The settings on record: DLD-1 viability, CellTiter-Glo luminescence; at 20 µM (top of the series).
Experiment [8] is described as follows: modulation of C. elegans fzo-1 (AID 1259413).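 Also: fzo-1 mutant C. elegans worms in liquid wells.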 As to conditions: C. elegans fzo-1 modulator screen, mean read-out; stronger effect = higher value.
Experiment [9] deals with Aerobactin synthetase IucA (Klebsiella pneumoniae). Put plainly: IucA aerobactin synthetase inhibitors, biochemical, Tocris library, absorbance (AID 1345561).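 Also: 100% = enzyme without compound and 0% = no enzyme.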 The settings on record: purified IucA enzyme assay, absorbance (OD) read-out; stronger effect = lower value;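 tested at 8 µM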.
A short description of experiment [10]: growth inhibition of DIPG glioma cells, dose response, cell-based, JHH-DIPG-1, MIPE4.0, CellTiter-Glo, qHTS (AID 1347062; cut-off not given, nearly all actives have AC50 up to about 27 µM). The settings on record: JHH-DIPG-1 viability, CellTiter-Glo ATP luminescence.
Experiment [11] is described as follows: growth inhibition of DIPG glioma cells, dose response, cell-based, SU-DIPG-IV, MIPE4.0, CellTiter-Glo, qHTS (AID 1347063; cut-off not given, nearly all actives have AC50 up to about 30 µM;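 also: compound exposure lasted 48 hours before the viability readout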). The settings on record: SU-DIPG-IV viability, CellTiter-Glo ATP luminescence.
Experiment [12] is described as follows: growth inhibition of DIPG glioma cells, dose response, cell-based, SU-DIPG-XVII, MIPE5.0, CellTiter-Glo, qHTS (AID 1347060; cut-off not given, nearly all actives have AC50 up to about 26 µM;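 as to AC50: cells exposed to compound for 48 hours before viability readout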). The settings on record: SU-DIPG-XVII viability, CellTiter-Glo ATP luminescence.
Experiment [13] is described as follows: growth inhibition of DIPG glioma cells, dose response, cell-based, SU-DIPG-XIII, MIPE5.0, CellTiter-Glo, qHTS (AID 1347064; cut-off not given, nearly all actives have AC50 up to about 23 µM). As to conditions: SU-DIPG-XIII viability, CellTiter-Glo ATP luminescence.
Experiment [14] is described as follows: growth inhibition of DIPG glioma cells, dose response, cell-based, SU-DIPG-XIII, MIPE4.0, CellTiter-Glo, qHTS (AID 1347061; cut-off not given, nearly all actives have AC50 up to about 37 µM;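 also: cells exposed to compound for 48 hours before readout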). The settings on record: SU-DIPG-XIII viability, CellTiter-Glo ATP luminescence.
Experiment [15] can be described thus: differential killing of epithelial or mesenchymal cells, primary screen, imaging, PC-3E GFP, TEM4-18 mCherry, co-culture (AID 1345086;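 active = compounds killing one labelled cell type while sparing the other, by normalised counts and ratio limits, not self-fluorescent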;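 as to all read-outs here: cells exposed to compound for 72 h before imaging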;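 as to red/green cell ratio (normalised): normalised mesenchymal count divided by normalised epithelial count so high means epithelial killing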). As to conditions: imaging cell counts, at 1 µM; for red/green cell ratio (normalised): actives lie on both sides, counts scaled to control wells, 1 = unselective.
[16] abbreviates: measured here: epithelial PC-3E GFP cell survival.
The mark [17] stands for this setting: measured here: mesenchymal TEM4-18 mCherry cell survival.

Inconclusive results are not listed. Active and inactive are the calls of the source. Unless noted, no rule for the calls is given here.

For orientation: remaining activity means the signal under treatment as a percentage of the control signal. One may read the AC50 as the concentration at which the activity in the assay is half-maximal.

With `CN1[C@@H]2CC[C@H]1CC(OC(=O)c1c[nH]c3ccccc13)C2` (stereo partly drawn), in [1], the insulin secretion stimulation was 13.7% (inactive). Moreover, in [2], the viability decrease is 24.6% (inactive). In [3], the tube area decrease is 16.9% (inactive). Moreover, the GLP1 secretion stimulation in experiment [4] was -0.1% (inactive). The inhibition of viability in experiment [5] is 57.8% (active). For the same molecule, the values for the viability decrease (inhibition) in experiment [6] and in experiment [7] were 51.8% (active) and 43.6% (inactive), respectively. Further, in experiment [8], the mean signal was 271 (inactive). Moreover, the remaining activity in [9] was 107% (inactive). Moreover, the molecule was classed as inactive in [10] and in experiment [11].
For the molecule `Cc1ccsc1C(=CCCN1CCC[C@@H](C(=O)O)C1)c1sccc1C`, in experiment [1], the insulin secretion stimulation is 0.1% (inactive). Besides, the viability decrease in experiment [2] is -15.1% (inactive). Further, the tube area decrease in [3] is -6.2% (inactive). Moreover, in experiment [4], the GLP1 secretion stimulation was 2.2% (inactive). Also, in [5], the inhibition of viability was 25% (inactive). The viability decrease (inhibition) in experiment [6] is -16.3% (inactive); in experiment [7], 2.5% (inactive). Further, in experiment [8], the mean signal was 213 (inactive). Further, the outcome in experiment [12] and in [13] was inactive.
For the molecule `Cc1ccc(NC(=O)c2ccc(CN3CCN(C)CC3)cc2)cc1Nc1nccc(-c2cccnc2)n1`, the insulin secretion stimulation in experiment [1] was -3.1% (inactive). The viability decrease in [2] is 94.3% (active). The tube area decrease in experiment [3] is -31% (inactive). Further, the GLP1 secretion stimulation in experiment [4] was 13.7% (inactive). The inhibition of viability in experiment [5] is 98% (active). The viability decrease (inhibition) is 97.6% (active) in [6] and 88.8% (active) in experiment [7]. The mean signal in experiment [8] is 251 (inactive). In addition, the call in experiment [10] and in experiment [11] was inactive.
On to `CCOc1cc(N)c(Cl)cc1C(=O)NCC1CN(Cc2ccc(F)cc2)CCO1` (stereo not drawn), for which the insulin secretion stimulation in experiment [1] is -0.4% (inactive). Moreover, the viability decrease in experiment [2] is 71.6% (active). Moreover, the tube area decrease in experiment [3] is 5.1% (inactive). Besides, in experiment [4], the GLP1 secretion stimulation is 4.9% (inactive). Also, the inhibition of viability in experiment [5] was 46.1% (inactive). For the same molecule, the viability decrease (inhibition) in experiment [6] is 44.8% (inactive); in experiment [7] it was 24% (inactive). Further, the mean signal in [8] was 261 (inactive). Further, the molecule was classed as inactive in experiment [14], in experiment [10], in experiment [11] and in experiment [13].
As to `CCN1CCC[C@H]1CNC(=O)c1c(O)c(Cl)cc(Cl)c1OC`, in experiment [1], the insulin secretion stimulation was -0.9% (inactive). For the same molecule, the viability decrease in experiment [2] was -21% (inactive). In addition, in experiment [3], the tube area decrease was -4.8% (inactive). Besides, the GLP1 secretion stimulation in experiment [4] was 2.2% (inactive). For the same molecule, the inhibition of viability in experiment [5] was 9.13% (inactive). The viability decrease (inhibition) is -26.4% (inactive) in experiment [6] and -11.6% (inactive) in experiment [7]. Moreover, in experiment [8], the mean signal is 227 (inactive). In addition, the remaining activity in experiment [9] was 118% (inactive).
As to `NC(=O)OCC(COC(N)=O)c1ccccc1`, in [1], the insulin secretion stimulation was 0.3% (inactive). Besides, the viability decrease in experiment [2] was -7.4% (inactive). The tube area decrease in experiment [3] was -7.6% (inactive). The GLP1 secretion stimulation in [4] was -3% (inactive). In addition, the inhibition of viability in experiment [5] was 4.1% (inactive). Besides, the results for the viability decrease (inhibition) in experiment [6] and in [7] were -7.2% (inactive) and -12% (inactive), respectively. For the same molecule, the mean signal in experiment [8] was 234 (inactive). For the same molecule, in experiment [9], the remaining activity is 104% (inactive). Moreover, the call in experiment [12], in experiment [14] and in experiment [10] was inactive.
In the case of `Cn1c(NCCN(CCO)CCCc2ccc([N+](=O)[O-])cc2)cc(=O)n(C)c1=O`, the insulin secretion stimulation in experiment [1] is -5.7% (inactive). Besides, the viability decrease in experiment [2] is 38.3% (inactive). The tube area decrease in [3] was 1.8% (inactive). In addition, the GLP1 secretion stimulation in experiment [4] is 2.9% (inactive). In experiment [5], the inhibition of viability is 26.6% (inactive). Besides, the viability decrease (inhibition) in experiment [6] is 44.3% (inactive); in experiment [7], 14.1% (inactive). Moreover, the mean signal in experiment [8] is 242 (inactive). Further, the result in [12] and in [13] was inactive. In experiment [11], the AC50 is 20.9 µM (active).
Regarding `CN(C)CCCSc1ccccc1NC(=O)/C=C/c1ccccc1`, in experiment [1], the insulin secretion stimulation was 9.9% (inactive). Further, in [2], the viability decrease is -78.5% (inactive). In addition, in [3], the tube area decrease is 23.1% (inactive). The GLP1 secretion stimulation in experiment [4] is 3.9% (inactive). Moreover, the inhibition of viability in [5] is 25.5% (inactive). For the same molecule, the figures for the viability decrease (inhibition) in experiment [6] and in experiment [7] were 5.3% (inactive) and -18% (inactive), respectively. The mean signal in experiment [8] is 241 (inactive). In addition, in experiment [9], the remaining activity was 115% (inactive).
As for `NC(CS)C(=O)O` (stereo not drawn), in experiment [1], the insulin secretion stimulation is -0.5% (inactive). Besides, the viability decrease in experiment [2] was -0.35% (inactive). The tube area decrease in experiment [3] is 3.4% (inactive). In addition, the GLP1 secretion stimulation in [4] was -1.7% (inactive). The inhibition of viability in experiment [5] is 16.7% (inactive). Besides, the viability decrease (inhibition) in experiment [6] is 34.5% (inactive); in experiment [7], 32.7% (inactive). The red/green cell ratio (normalised) in [15] was 0.99 (inactive). The normalised cell number in experiment [15] (setting [16]) worked out at 1; in [15] (setting [17]), 0.99.
As for `Nc1nc(F)nc2c1ncn2[C@@H]1O[C@H](CO)[C@@H](O)[C@@H]1O`, the insulin secretion stimulation in experiment [1] was -0.6% (inactive). Besides, in experiment [2], the viability decrease is 12.6% (active). In addition, the tube area decrease in [3] was 106% (active). The GLP1 secretion stimulation in experiment [4] is -2% (inactive). Besides, the inhibition of viability in experiment [5] is 38% (inactive). Further, the viability decrease (inhibition) in experiment [6] is 17.2% (inactive); in experiment [7] it was 19.4% (inactive). Moreover, the mean signal in experiment [8] is 243 (inactive). Besides, the remaining activity in [9] was 101% (inactive). Further, in [12], the AC50 was 10.5 µM (active).
As to `CC(C)(C)NC(=O)[C@@H]1CN(Cc2cccnc2)CCN1C[C@@H](O)C[C@@H](Cc1ccccc1)C(=O)N[C@H]1c2ccccc2C[C@H]1O`, the insulin secretion stimulation in experiment [1] is 6.7% (inactive). The viability decrease in [2] was -0.8% (inactive). Further, in experiment [3], the tube area decrease was 7.2% (inactive). Also, the GLP1 secretion stimulation in [4] was 4.1% (inactive). Also, the inhibition of viability in experiment [5] was 10% (inactive). Also, the figures for the viability decrease (inhibition) in experiment [6] and in experiment [7] were -7.5% (inactive) and -9.3% (inactive), respectively. Moreover, the mean signal in experiment [8] was 283 (inactive). Further, the AC50 in experiment [14] was 1.32 µM (active).
For `Oc1cccc2[nH]ccc12`, in experiment [1], the insulin secretion stimulation was 4.05% (inactive). In [2], the viability decrease is 41.8% (inactive). Besides, in [3], the tube area decrease is -3.7% (inactive). Moreover, the GLP1 secretion stimulation in experiment [4] was -2.4% (inactive). In experiment [5], the inhibition of viability is 9.6% (inactive). Also, the viability decrease (inhibition) was 0.4% (inactive) in [6] and -8.1% (inactive) in experiment [7]. For the same molecule, in [15], the red/green cell ratio (normalised) was 0.85 (inactive). Moreover, the normalised cell number in [15] (setting [16]) worked out at 1.31; in experiment [15] (setting [17]), 1.12.
